{"source": "the supplement of paper PMC12350171", "note": "Structures can show the parent of a compound that is named as a salt. Values without a mark were called inactive.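 Rule for the calls: active = AUC significantly below DMSO controls by Student t-fit with adjusted P under 0.01; inactive = not significantly reduced.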", "data": [{"test_system": "Haemophilus parainfluenzae", "assay": "growth AUC normalised to DMSO control (fraction of control); higher = less growth inhibition, active = hit call of the paper", "settings": "20 µM", "how_it_was_run": "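Pathogens passaged twice anaerobically were inoculated at a starting OD578 of 0.01 into pre-reduced mGAM plates with drug at 20 μM and 1% DMSO, sealed with breathable membranes. Haemophilus parainfluenzae medium was supplemented with hemin and NAD. OD578 was read hourly for 24 h, with three biological replicates. Growth-curve AUC was computed by the trapezoidal rule up to the exponential-to-stationary transition and normalised to DMSO controls on the same plate.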", "values": [{"smiles": "Cc1cc(-c2ccccc2)nnc1NCCN1CCOCC1", "note": "[Minaprine dihydrochloride]", "growth AUC normalised to DMSO control": 0.991}, {"smiles": "CC[N+](CC)(CC)CCC(O)(c1ccccc1)C1CCCCC1", "note": "(stereo not drawn) [Tridihexethyl chloride]", "growth AUC normalised to DMSO control": 1.05}, {"smiles": "O=C(C1CCCCC1)N1CC(=O)N2CCc3ccccc3C2C1", "note": "(stereo not drawn) [Praziquantel]", "growth AUC normalised to DMSO control": 1.04}, {"smiles": "CO[C@@]1(NC(=O)Cc2cccs2)C(=O)N2C(C(=O)O)=C(COC(N)=O)CS[C@@H]21", "note": "[Cefoxitin sodium salt]", "growth AUC normalised to DMSO control": "0.0362 (active)"}, {"smiles": "CCCNC(=O)NS(=O)(=O)c1ccc(Cl)cc1", "note": "[Chlorpropamide]", "growth AUC normalised to DMSO control": 0.995}, {"smiles": "CCCC(CCC)C(=O)O", "note": "[Valproic acid]", "growth AUC normalised to DMSO control": 1.04}, {"smiles": "CO/N=C(\\C(=O)N[C@@H]1C(=O)N2C(C(=O)O)=C(C[N+]3(C)CCCC3)CS[C@H]12)c1csc(N)n1", "note": "[Cefepime hydrochloride]", "growth AUC normalised to DMSO control": "0.0407 (active)"}, {"smiles": "Nc1ccc(S(=O)(=O)Nc2ncccn2)cc1", "note": "[Sulfadiazine]", "growth AUC normalised to DMSO control": 1.01}, {"smiles": "O=C1CCC(N2C(=O)c3ccccc3C2=O)C(=O)N1", "note": "(stereo not drawn) [Thalidomide]", "growth AUC normalised to DMSO control": 0.97}, {"smiles": "C[C@]12C=CC(=O)C=C1CC[C@@H]1[C@@H]2C(=O)C[C@@]2(C)[C@H]1CC[C@]2(O)C(=O)CO", "note": "[Prednisone]", "growth AUC normalised to DMSO control": 1.01}, {"smiles": "C[C@H](CS)C(=O)N1CCC[C@H]1C(=O)O", "note": "[Captopril]", "growth AUC normalised to DMSO control": 1.05}, {"smiles": "COc1ccccc1OCC(O)CO", "note": "(stereo not drawn) [Guaifenesin]", "growth AUC normalised to DMSO control": 1.04}, {"smiles": "C[C@]12CC[C@@H]3c4ccc(O)cc4C[C@@H](CCCCCCCCC[S+]([O-])CCCC(F)(F)C(F)(F)F)[C@H]3[C@@H]1CC[C@@H]2O", "note": "(stereo partly drawn) [Fulvestrant]", "growth AUC normalised to DMSO control": 1.32}]}]}
